Values joined by “and” are separate entries in the source; they are usually repeats but may differ in a detail not shown here. Identical values can stand only once. For some of these results: Entries with a potency or affinity are not part of this list. Active and inactive are the calls of the source.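 The calls were made as follows, unless noted: active = luciferase signal above three times the same-plate solvent-only control wells; inactive = the rest.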

Experiment [1] in a line: polyglutamine-triggered caspase-3 activation inhibitors, cell-based (AID 1583). The following applies: polyglutamine-induced caspase-3 activation, cell assay; stronger effect = higher value;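 tested at 10 µM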.
A short description of experiment [2]: suppressors of polyQ aggregation in yeast, 75Q-TubU reporter (AID 1593). The settings on record: Yeast 75Q polyglutamine aggregation reporter.
Experiment [3] in a line: rescue of polyQ-huntingtin neuronal dysfunction in worms, whole organism, C. elegans mechanosensory neurons, N-terminal huntingtin (AID 1599). The following applies: touch response, stronger effect = higher value.
A short description of experiment [4]: inhibitors of mitochondrial cytochrome c release, biochemical, purified mitochondria (AID 1603).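 Also: mouse liver mitochondria challenged with calcium chloride; signal normalized to the plate average as 100%.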 The settings on record: stronger effect = lower value.
Experiment [5] in a line: inhibitors of polyQ protein aggregation (AID 1604). The following applies: polyglutamine-induced protein aggregation inhibition assay; stronger effect = higher value; tested at 2.5 µM.
Experiment [6] in a line: enhancers of glutamate uptake in motor neurons, MN-1 cell line (AID 1612).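 Also: tested at 1 µM final; 0% = mean of DMSO vehicle wells on each plate; positive means more glutamate uptake than control and negative means less.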 The settings on record: MN-1 motor neuron cells, stronger effect = higher value.
A short description of experiment [7]: suppressors of polyglutamine aggregation in yeast, 75Q-TubH (AID 1616). The settings on record: S. cerevisiae 75Q-TubH polyglutamine aggregation suppression; stronger effect = higher value.
Experiment [8] can be described thus: liver-stage malaria parasite growth inhibition, primary screen, cell-based, HepG2, luciferase luminescence, HepG2 viability (AID 624349; in the data active = parasite load remaining mostly below about 12%, no sharp cut-off; inactive = mostly above about 10%;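 also: 100% = mean of DMSO negative control wells on the same plate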). The settings on record: P. berghei liver stage in HepG2, luciferase luminescence, concentration not given here; parasite load remaining: stronger effect = lower value; viability: measured here: HepG2 viability without parasites.
In experiment [9] the target is 6-phosphogluconate dehydrogenase, decarboxylating (Homo sapiens) (UniProt P52209). Description: 6PGD enzyme inhibitors, primary screen, biochemical, human, recombinant enzyme, NADPH absorbance (AID 1159550;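 active = at least 20% inhibition of 6-phosphogluconate dehydrogenase activity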). The following applies: recombinant 6PGD, NADPH absorbance 341 nm; at 10 µM; stronger effect = higher value.
Chain of 6-phosphogluconate dehydrogenase, decarboxylating (Homo sapiens) (P52209 whole entry, looked up): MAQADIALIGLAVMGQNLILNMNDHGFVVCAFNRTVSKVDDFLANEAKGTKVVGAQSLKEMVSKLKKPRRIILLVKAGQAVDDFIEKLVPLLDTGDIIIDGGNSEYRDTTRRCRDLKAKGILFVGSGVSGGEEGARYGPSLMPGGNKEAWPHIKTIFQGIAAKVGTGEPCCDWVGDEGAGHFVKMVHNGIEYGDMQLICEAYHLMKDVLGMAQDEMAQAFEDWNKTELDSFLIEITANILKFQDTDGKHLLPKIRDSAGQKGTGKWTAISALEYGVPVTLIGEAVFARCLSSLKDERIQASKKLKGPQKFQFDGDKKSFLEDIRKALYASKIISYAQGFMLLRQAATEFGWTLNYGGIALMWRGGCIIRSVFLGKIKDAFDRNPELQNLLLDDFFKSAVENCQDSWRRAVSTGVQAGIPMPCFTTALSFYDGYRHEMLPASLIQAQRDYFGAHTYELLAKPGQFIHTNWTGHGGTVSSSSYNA
Experiment [10] can be described thus: differential killing of epithelial or mesenchymal cells, primary screen, imaging, PC-3E GFP, TEM4-18 mCherry, co-culture (AID 1345086;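 active = compounds killing one labelled cell type while sparing the other, by normalised counts and ratio limits, not self-fluorescent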;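 as to all read-outs here: cells exposed to compound for 72 h before imaging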;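 as to red/green cell ratio (normalised): normalised mesenchymal count divided by normalised epithelial count so high means epithelial killing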). The following applies: imaging cell counts, at 1 µM; for red/green cell ratio (normalised): actives lie on both sides, counts scaled to control wells, 1 = unselective.
The target in experiment [11] is Mitogen-activated protein kinase 7 (Homo sapiens) (UniProt Q13164). Description: ERK5 transactivation activators in reporter cells, primary screen, cell-based, HTS (AID 1508626).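 Also: luciferase driven by Gal4-ERK5 fusion binding five Gal4 sites before minimal TATA.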 The following applies: HeLa Gal4-ERK5 transactivation, 18 h, at 5 µM, stronger effect = higher value.
Chain of Mitogen-activated protein kinase 7 (Homo sapiens) (Q13164 whole entry, looked up, the tested form may be a part): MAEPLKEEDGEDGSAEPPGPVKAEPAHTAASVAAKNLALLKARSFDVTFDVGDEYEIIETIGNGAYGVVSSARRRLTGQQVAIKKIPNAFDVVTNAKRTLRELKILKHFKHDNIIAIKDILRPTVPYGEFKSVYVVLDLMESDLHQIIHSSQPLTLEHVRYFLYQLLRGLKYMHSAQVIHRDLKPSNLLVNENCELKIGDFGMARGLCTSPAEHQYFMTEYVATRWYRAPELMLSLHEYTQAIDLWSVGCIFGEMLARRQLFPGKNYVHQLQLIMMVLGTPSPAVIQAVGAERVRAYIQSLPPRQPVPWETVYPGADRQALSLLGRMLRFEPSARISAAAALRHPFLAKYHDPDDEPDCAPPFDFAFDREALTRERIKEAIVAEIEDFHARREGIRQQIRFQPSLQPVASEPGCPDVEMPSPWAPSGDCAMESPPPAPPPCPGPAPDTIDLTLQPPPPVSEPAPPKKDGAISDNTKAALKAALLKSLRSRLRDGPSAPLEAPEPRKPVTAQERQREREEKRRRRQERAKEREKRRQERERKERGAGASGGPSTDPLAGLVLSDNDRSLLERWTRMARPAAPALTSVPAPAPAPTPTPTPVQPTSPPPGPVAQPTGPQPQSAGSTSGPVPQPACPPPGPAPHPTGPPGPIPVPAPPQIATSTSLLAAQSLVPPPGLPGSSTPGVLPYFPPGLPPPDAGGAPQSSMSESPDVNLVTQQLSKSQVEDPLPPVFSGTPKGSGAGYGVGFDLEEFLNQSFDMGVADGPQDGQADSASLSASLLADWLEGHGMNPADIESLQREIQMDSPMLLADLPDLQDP
A short description of experiment [12]: sensitizers of A549 cells to miR-34 induction, primary screen, imaging, A549 dox-inducible miR-34, nuclei and caspase counts (AID 1347080;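 active = compounds whose cell count with miR-34 switched on is under 0.7 times the count with it off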). The following applies: A549 miR-34 inducible, Hoechst nuclei count, 48 h.
Experiment [13] addresses NAD(+) hydrolase SARM1 (Homo sapiens) (UniProt Q6SZW1). Put plainly: SARM1 TIR NADase inhibitors, cell lysate, NAD-Glo luminescence (AID 1508614;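 active = compound whose remaining NAD level is above about 45 nM, limit read from the data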;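 also: higher remaining NAD means stronger inhibition of SARM1 NADase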). The following applies: SAM-TIR HEK293T lysate NADase, at 1 µM, stronger effect = higher value.
Experiment [14] can be described thus: viability rescue of complex I mutant cybrids, primary screen, cell-based, galactose medium, ATP luminescence (AID 1645843;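 active = z-score of at least 1.8 in each of two replicates, scored against plate mean and spread of sample wells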;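 also: positive z means more ATP and so rescue of galactose-driven cybrid death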). The following applies: complex I mutant cybrid cells, 72 h, stronger effect = higher value.
[15] abbreviates: measured here: epithelial PC-3E GFP cell survival.
[16] abbreviates: measured here: mesenchymal TEM4-18 mCherry cell survival.

Chain of NAD(+) hydrolase SARM1 (Homo sapiens) (Q6SZW1 whole entry, looked up): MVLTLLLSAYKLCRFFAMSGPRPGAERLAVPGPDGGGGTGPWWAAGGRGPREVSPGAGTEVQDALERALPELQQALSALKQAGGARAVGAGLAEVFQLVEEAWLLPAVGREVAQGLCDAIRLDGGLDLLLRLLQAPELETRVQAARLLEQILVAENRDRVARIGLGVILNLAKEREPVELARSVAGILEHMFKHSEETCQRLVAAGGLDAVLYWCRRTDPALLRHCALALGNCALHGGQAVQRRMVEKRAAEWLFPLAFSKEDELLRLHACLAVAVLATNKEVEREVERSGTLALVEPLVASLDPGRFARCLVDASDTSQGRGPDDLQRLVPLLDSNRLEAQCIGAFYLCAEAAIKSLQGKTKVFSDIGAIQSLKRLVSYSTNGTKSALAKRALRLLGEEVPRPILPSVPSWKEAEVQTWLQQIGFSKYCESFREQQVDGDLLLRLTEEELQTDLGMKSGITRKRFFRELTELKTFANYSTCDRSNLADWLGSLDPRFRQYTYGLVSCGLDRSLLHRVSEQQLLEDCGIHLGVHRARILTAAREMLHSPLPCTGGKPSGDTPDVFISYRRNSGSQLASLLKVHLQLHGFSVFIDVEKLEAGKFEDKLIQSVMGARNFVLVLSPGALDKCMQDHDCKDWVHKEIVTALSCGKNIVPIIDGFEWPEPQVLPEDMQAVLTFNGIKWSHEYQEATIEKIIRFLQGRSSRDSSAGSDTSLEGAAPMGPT

Regarding `NC1(C(=O)O)CCCC1`, the figures for the inhibition in experiment [1] and in experiment [9] were 20.1% and -12.6% (inactive), respectively. For the same compound, the score in [2] was determined as 1.21. Also, in experiment [3], the rescue above control was -10.9. For the same compound, the cytochrome c release ratio in experiment [4] was 4.67. In addition, in experiment [5], the inhibition of aggregation was 81.6%. In addition, the glutamate uptake change in experiment [6] was found to be 2.91%. In experiment [7], the aggregation suppression score amounted to 1.57. The parasite load remaining in [8] is 96.4% (inactive). In experiment [8], this compound yielded a viability of 69.9%. Moreover, the red/green cell ratio (normalised) in [10] was 0.86 (inactive). For the same compound, the normalised cell number came out at 1.24 in [10] (setting [15]) and 1.06 in [10] (setting [16]). Also, the luciferase signal in experiment [11] was 76 AU (inactive).
As to `O=C(O)c1cc(=O)c2cccc(O)c2[nH]1`, the inhibition in [1] is -21.7%; in [9], 4.89% (inactive). In [2], the score stood at 0.98. Besides, the rescue above control in [3] was -4.01. Also, the cytochrome c release ratio in experiment [4] turned out to be 1.01. In experiment [5], the inhibition of aggregation amounted to 57.7%. In addition, the glutamate uptake change in experiment [6] is 9.13%. This compound also yielded an aggregation suppression score in experiment [7] of 1.12. For the same compound, in experiment [8], the parasite load remaining was 174% (inactive). Besides, in experiment [8], the viability was 71.4%. Also, the red/green cell ratio (normalised) in [10] is 1.29 (inactive). Moreover, the normalised cell number in experiment [10] (setting [15]) came out at 0.88; in experiment [10] (setting [16]), 1.13. Further, in [11], the luciferase signal was 100 AU (inactive).
Turning to `CCCC(=O)Nc1ncnc2c1ncn2[C@@H]1O[C@@H]2COP(=O)(O)O[C@H]2[C@H]1OC(=O)CCC`, the inhibition in experiment [9] was 10.5% (inactive). Moreover, the fold change in [12] (stronger effect = lower value, cell number ratio, induced over uninduced) was 1.04 (inactive) and 0.902 (inactive); in experiment [12] (measured here: relative caspase fold change +Dox/-Dox), 0.758 and 0.739. The cell count was 5610 and 9020 in [12] (measured here: total cells with miR-34 induction, stronger effect = lower value); 5380 and 10000 in [12] (measured here: total cells without miR-34 induction). Besides, the remaining NAD in [13] was 10 nM (inactive). Further, the luciferase signal in experiment [11] is 68 AU (inactive). Further, in experiment [14], the z-score was 0.335 (inactive).
`COc1ccc2c(=O)c(CC(=O)O)coc2c1`: the inhibition in [9] is -1.05% (inactive). Also, in experiment [10], the red/green cell ratio (normalised) was 0.91 (inactive). Besides, the normalised cell number came out at 0.98 in experiment [10] (setting [15]) and 0.89 in experiment [10] (setting [16]). Further, the luciferase signal in [11] is 60 AU (inactive).
On to `O=C(O)c1cc2ccccc2[nH]1`, for which, in [8], the parasite load remaining was 53.6% (inactive) and the viability was found to be 75.3%. In experiment [9], the inhibition was 0.53% (inactive). Further, in [10], the red/green cell ratio (normalised) was 1.04 (inactive). In addition, in experiment [10] (setting [15]), the normalised cell number amounted to 0.91. The same compound gave a normalised cell number in experiment [10] (setting [16]) of 0.95. The luciferase signal in experiment [11] was 36 AU (inactive).
As for `COc1ccc2c(c1)OCC(Cc1ccc(OC)c(OC(C)=O)c1)C2=O` (centres undefined), the inhibition in [9] was 2.88% (inactive). Moreover, the red/green cell ratio (normalised) in experiment [10] is 0.86 (inactive). Also, the normalised cell number amounted to 0.47 in [10] (setting [15]) and 0.4 in experiment [10] (setting [16]). For the same compound, in experiment [11], the luciferase signal was 80 AU (inactive).
In the case of `CON`, the figures for the inhibition in [1] and in [9] were -5.62% and 3.11% (inactive), respectively. The compound further gave a score in experiment [2] of 1.4. In [3], this compound displayed a rescue above control of -6.41. Moreover, in experiment [4], the cytochrome c release ratio came to 0.58. Also, the inhibition of aggregation in [5] was -9.7%. Besides, in [6], the glutamate uptake change amounted to 19.3%. Also, in experiment [7], the aggregation suppression score was 1.29. For the same compound, the red/green cell ratio (normalised) in experiment [10] is 1.03 (inactive). The normalised cell number came out at 1.15 in experiment [10] (setting [15]) and 1.18 in [10] (setting [16]). For the same compound, the luciferase signal in experiment [11] was 124 AU (inactive).
Take `NC1=NCCN1CC(=O)O`: the inhibition in [1] was 26.8%; in experiment [9], -2.27% (inactive). The compound further showed a score in experiment [2] of 1.43. This compound also had a rescue above control in experiment [3] of 1.68. For the same compound, in [4], the cytochrome c release ratio is 1.01. Moreover, the inhibition of aggregation in [5] is 80.3%. For the same compound, the glutamate uptake change in experiment [6] turned out to be 12.9%. This compound also had an aggregation suppression score in [7] of 0.99. For the same compound, the parasite load remaining in experiment [8] was 89.9% (inactive). The same compound gave a viability in [8] of 69.9%. The red/green cell ratio (normalised) in experiment [10] was 0.92 (inactive). The normalised cell number came to 1.1 in experiment [10] (setting [15]) and 1.01 in experiment [10] (setting [16]). In [11], the luciferase signal was 48 AU (inactive).

The values above are taken from PubChem BioAssay.
